# FAK inh = blocks human focal adhesion kinase activity; AID 727; biochemical FAK kinase activity assay; actives 0.84% (n = 97,000); Q05397; inhibition, %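 (tested at 7 µM)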; in the data active = inhibition above about 19%
# ERa SRC1 pot = enhances coactivator binding to human estrogen receptor alpha; TR-FRET ERalpha-LBD/SRC-Cy5 coactivator binding, 2 h; 100 = basal binding, no effect; coactivator binding (% of control), % at 25.6 µM; actives 1.3% (n = 86,000); AID 639; in the data active = activity above about 200%;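 also: binding measured in presence of low estradiol as agonist stimulus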
# Target sequence (P03372 whole entry, looked up, the tested form may be a part): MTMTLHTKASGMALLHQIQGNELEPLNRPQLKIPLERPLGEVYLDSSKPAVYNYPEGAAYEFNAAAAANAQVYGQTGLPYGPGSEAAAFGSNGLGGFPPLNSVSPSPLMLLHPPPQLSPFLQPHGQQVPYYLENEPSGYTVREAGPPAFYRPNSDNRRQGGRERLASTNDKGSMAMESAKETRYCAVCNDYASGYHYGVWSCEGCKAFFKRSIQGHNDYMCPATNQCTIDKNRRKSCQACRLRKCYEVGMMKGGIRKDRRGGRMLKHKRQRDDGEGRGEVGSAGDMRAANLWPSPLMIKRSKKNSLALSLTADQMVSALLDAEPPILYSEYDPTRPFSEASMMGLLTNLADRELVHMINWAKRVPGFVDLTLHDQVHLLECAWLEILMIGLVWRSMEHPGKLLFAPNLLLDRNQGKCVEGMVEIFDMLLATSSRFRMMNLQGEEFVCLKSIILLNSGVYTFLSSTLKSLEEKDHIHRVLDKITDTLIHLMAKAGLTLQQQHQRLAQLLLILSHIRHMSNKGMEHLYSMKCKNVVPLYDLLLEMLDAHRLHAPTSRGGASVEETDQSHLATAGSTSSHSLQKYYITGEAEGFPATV
# Mac1 fbg inh = CD11b/CD18-fibrinogen binding inhibition | P05107+P11215 | K562 CD11b/CD18 adhesion to fibrinogen, ATPlite luminescence; Mn2+ added to activate the integrin | inhibition, % at 10 µM | actives 0.54% (n = 93,000) | AID 1497;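 active = primary inhibition of 50% or more at 10 µM, then 40% or more on retest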
# CD11b adhes enh = CD11b/CD18-fibrinogen binding enhancement; P05107+P11215; AID 1499; actives 0.07% (n = 93,000); K562 CD11b/CD18 adhesion to fibrinogen, ATPlite luminescence; activation, % at 10 µM;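 active = 10 µM primary screen giving 50% or more activity, confirmed by 40% or more on retest at that dose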
# ERb coact inh = ER-beta (human) coactivator binding inhibition; Q92731; TR-FRET ER-beta LBD / SRC1-Cy5 peptide binding; receptor agonist-loaded with 1 µM estradiol; inhibition, % at 25.6 µM; actives 1.3% (n = 86,000);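 active = compounds whose percent inhibition of the receptor-coactivator binding signal exceeds about 50% in the single-dose screen, limit read from the data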
# ERa SRC1 inh = ER-alpha (human) coactivator binding inhibition. inhibition, % at 25.6 µM. P03372. TR-FRET ER-alpha LBD / SRC-1 peptide, estradiol-bound. AID 629. actives 1.7% (n = 86,000); in the data active = inhibition above about 50%
# Hits are given with their value; n = inactive; x = no result given; [ ] = dose if it differs, or a comment. Hits are enriched below; roughly 3.5% of the tested compounds scored in any of these assays.
SMILES,FAK inh,ERa SRC1 pot,Mac1 fbg inh,CD11b adhes enh,ERb coact inh,ERa SRC1 inh
Cc1cccc(OCC(=O)Nc2nonc2NC(=O)COc2cccc(C)c2)c1,n,n,x,x,52[fluorescence artefact?],72[fluorescence artefact?]
O=C(O)CCCCCn1c(O)c(C=C2N=c3ccccc3=N2)sc1=S,x,x,69,n,x,x
Cc1cc(C)n2nc(SCc3cc(=O)oc4cc(C)c(C)cc34)nc2n1,n,n,n,n,n,n
CO/N=C/NC(=O)NOCc1ccc(Cl)cc1Cl,n,n,n,n,n,n
COc1ccccc1-n1c(=O)oc2ccc(Cl)cc2c1=O,n,n,96,n,n,n
CCCc1nnc(NC(=O)c2c(O)c3cccc4c3n(c2=O)CC4)s1,x,n,92.6,n,n,n
COCCn1c(C)cc(C2=NNC(=Nc3ccc(OC)cc3)SC2)c1C,n,n,n,81,n,n
CN1CCc2c(sc3c2C(=O)NC(c2cn(Cc4ccccc4)c4ccccc24)N3)C1 (stereo not given),n,n,x,x,64[fluorescence artefact?],90[fluorescence artefact?]
COc1cccc(C(=O)Nc2nc3c(c(=O)[nH]2)CCCC3)c1,n,n,n,n,n,n
COc1ccc(CNC(=O)c2cc3c(=O)n4ccccc4nc3n(Cc3ccco3)c2=N)cc1,n,n,x,x,57[fluorescence artefact?],91[fluorescence artefact?]
Cc1ccc(C2C(C#N)=C(N)SC(N)=C2C#N)o1,n,n,n,n,67[fluorescence artefact?],n
COC(=O)C1=C(O)/C(=C\c2ccc(CNC(=O)C(=O)Nc3ccc(C)c(C)c3)o2)N=C1C,n,n,n,n,n,74
COc1ccccc1C(=O)Nc1nc(-c2ccc(S(=O)(=O)N3CCOCC3)cc2)cs1,n,399[fluorescence artefact?],n,n,n,n
Cc1ccc2cc(C#N)c(N3CCCN(S(=O)(=O)c4ccccc4)CC3)nc2c1C,n,363[fluorescence artefact?],x,x,55[fluorescence artefact?],n
O=C(Cn1nnc(-c2ccccc2NC(=O)c2ccco2)n1)Nc1ccccc1,x,286[fluorescence artefact?],n,n,n,60[fluorescence artefact?]
Cc1ccc(Nc2nnc(SCC(=O)NCc3ccco3)s2)cc1,x,n,n,n,n,68.2
c1ccc2c(c1)nc(Nc1ccc3c(c1)OCO3)c1nnnn12,x,n,n,n,n,56.5[fluorescence artefact?]
CSc1ccccc1NC(=O)c1ccccc1N(Cc1ccccc1)S(C)(=O)=O,n,n,n,n,59,n
Cn1ncc2c(Nc3ccc4ccccc4c3)ncnc21,n,n,n,n,n,n
Cc1ccc(CNC(=O)c2sc3nc4c(c(C(F)(F)F)c3c2N)CCC4)cc1,n,x,n,n,x,x
Cc1ccccc1-n1c(CSC(=N)N)nc2ccccc2c1=O,n,x,n,n,x,x
COc1ccc(OC)c(C(c2nnnn2Cc2ccccc2)N2CCC(C(N)=O)CC2)c1 (stereo not given),n,n,n,n,n,n
Cc1ccc(C(=O)C2CCN(CC(=O)NC3CCCCC3)CC2)cc1,n,n,n,n,n,n
COc1ccc(/C=c2/sc3n(c2=O)C(c2ccccc2OC)C2=C(N=3)c3ccccc3CC2)cc1O (stereo not given),n,x,n,169,x,x
O=C(c1cc2ccccc2oc1=O)N(Cc1ccco1)Cc1cccs1,n,537,n,n,n,n
SMILES,FAK inh,ERa SRC1 pot,Mac1 fbg inh,CD11b adhes enh,ERb coact inh,ERa SRC1 inh
COC(=O)c1cccc(NCN2C(=O)c3ccccc3C2=O)c1,x,n,n,n,n,n
Cn1c2ccccc2c2cc(C(=O)N3CCN(CCO)CC3)sc21,n,x,n,n,x,x
O=C1CC(=O)C(n2cncn2)C(c2cccc(Cl)c2)C1 (stereo not given),n,x,x,x,x,x
Cc1ccc(N2CCCCn3c2nc2c3c(=O)[nH]c(=O)n2C)cc1,n,n,n,n,n,n
C/C=C/COC(=O)c1[nH]c2c(c1C)C(=O)CC(c1ccco1)C2 (stereo not given),n,n,n,n,55,59
Cc1cc(C)n(CCc2nc3c4ccccc4nc(SCc4ccc(C#N)cc4)n3n2)n1,x,n,x,x,n,59[fluorescence artefact?]
O=C(NCc1ccccn1)C1CCC(=O)N1C1CCCCC1 (stereo not given),n,n,n,n,n,82[fluorescence artefact?]
Nc1ccccc1N1CCN(C(=O)c2ccccc2)CC1,n,n,x,x,n,n
CCSc1nc(N)c2c3c(sc2n1)CN(C)CC3,x,n,n,n,n,n
CCn1cc(C(=O)Nc2ccc(-n3cnnn3)c(OC)c2)c(=O)c2ccc(C)nc21,n,337[fluorescence artefact?],n,n,n,n
CCn1c(SCC(=O)Nc2nccs2)nnc1-c1ccc(S(=O)(=O)N2CCCCCC2)cc1,n,x,n,n,x,x
COc1ccc(-c2n[nH]c(C)c2-c2ccc(Cl)cc2)c(O)c1,n,n,x,x,n,n
CCN(CC)c1ccc(Nc2nc(N3CCOCC3)c3ccccc3n2)cc1,n,n,65,n,n,n
O=C1CCC(C(=O)Nc2cccc3ccccc23)N1 (stereo not given),n,n,n,n,n,n
O=C(CSc1nnnn1-c1ccc2c(c1)OCCO2)OC1CCCCC1,n,212,n,n,n,n
Cc1cc(C)cc(NC(=O)Cn2cc3c(n2)CCCCC3)c1,n,x,n,n,x,x
CC1(C)CC(=O)C2=C(C1)Nc1nc(SCCN3CCOCC3)[nH]c(=O)c1C2c1cccs1 (stereo not given),n,n,n,n,n,n
CCCOC(=O)c1ccc(NC(=O)c2cn(CC)c3nc(C)ccc3c2=O)cc1,n,275[fluorescence artefact?],n,n,n,n
COC(=O)c1ccc(COc2ccc3c(C)c(C)c(=O)oc3c2C)o1,n,444[fluorescence artefact?],n,n,n,n
CCn1c(=O)c2c(O)cc(=O)oc2c2ccccc21,n,x,x,x,x,x
Cc1cc(/C=N/n2cnnc2)c(C)n1-c1ccc(OCc2ccc(Cl)cc2Cl)cc1,n,n,99,n,n,n
Cc1nn(-c2ccccc2)c(Cl)c1/C=C1\SC(=S)NC1=O,n,n,101,n,n,n
Oc1c(Cl)cc(Cl)c2c1NCCC2,n,n,n,n,69.6[fluorescence artefact?],89.0[fluorescence artefact?]
Cc1snc(S(=O)(=O)/C(C#N)=N/Nc2cccc(C(F)(F)F)c2)c1C#N,n,n,90,n,n,n
O=C1N(CC(=O)N2CCc3ccccc32)CCN1Cc1ccccc1Cl,n,n,n,n,n,n
SMILES,FAK inh,ERa SRC1 pot,Mac1 fbg inh,CD11b adhes enh,ERb coact inh,ERa SRC1 inh
COCCN(CCOC)C(=O)c1c[nH]c2ccc(S(=O)(=O)N(C)c3ccc(F)cc3)cc2c1=O,n,n,n,n,n,53[fluorescence artefact?]
CCn1c(SCC(=O)NCc2ccco2)nnc1-c1c[nH]c2ccccc12,n,n,n,n,n,n
CCC(=O)Nc1nonc1-c1nc2ccccc2n1Cc1ccc(Cl)c(Cl)c1,x,n,x,x,51[fluorescence artefact?],58[fluorescence artefact?]
COc1ccc(/C=N/n2cc(-c3ccc(OC)cc3)nc2N)cc1,n,n,x,x,n,77[fluorescence artefact?]
O=C(NCSc1ccnc(SCNC(=O)c2ccccc2)n1)c1ccccc1,n,252,x,x,n,n
COc1ccccc1NC(=O)c1nn(-c2ccccc2)ccc1=O,n,x,n,n,x,x
CCN1CCN(c2nc(C)nc3c2sc(=S)n3C)CC1,n,n,n,n,n,n
COc1ccc([N+](=O)[O-])cc1NC(=S)NC(NC(=O)Cc1ccc(OC)c(OC)c1)C(Cl)(Cl)Cl (stereo not given),n,x,n,n,x,x
CCOC(=O)Cc1cnc(NC(=O)c2ccccc2)s1,n,n,n,n,n,n

# High-throughput results (PubChem BioAssay)
